Shown are actives, neighbours in structure and some others; about 7.4% of the full set was active somewhere.
ELG1 genotox = induces genotoxicity in HEK293T cells with luciferase-tagged ELG1; HEK293T ELG1-luciferase reporter, luminescence, 16 h; Potency, µM (titrated, usually from 46 µM), inactives show at the top dose activity change, positive = activation, actives largely listed as activators; hit rate 1.3% among 330,000; AID 504466; note: % of control where 0% means no effect; nearly all actives have a fitted effect of over 60% in size
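Screening used a luciferase reporter fused to human ELG1 in HEK293T cells. Luminescence was read on a CCD plate imager after 16 hr exposure and 30 min ONE-Glo incubation.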
FLuc counter = firefly luciferase modulation, counter-screen for miR-21 project. AID 588342. P08659. hit rate 6.9% among 360,000. purified FLuc, Km substrates, luminescence inhibition. Potency, µM (series often up to 57.5 µM), for inactives: top-dose activity change, negative = inhibition, actives largely listed as inhibitors;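 note: plate controls were vehicle for no effect and reference inhibitor for full effect; nearly all actives have a fitted effect of over 55% in size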
Target sequence (P08659 whole entry, looked up): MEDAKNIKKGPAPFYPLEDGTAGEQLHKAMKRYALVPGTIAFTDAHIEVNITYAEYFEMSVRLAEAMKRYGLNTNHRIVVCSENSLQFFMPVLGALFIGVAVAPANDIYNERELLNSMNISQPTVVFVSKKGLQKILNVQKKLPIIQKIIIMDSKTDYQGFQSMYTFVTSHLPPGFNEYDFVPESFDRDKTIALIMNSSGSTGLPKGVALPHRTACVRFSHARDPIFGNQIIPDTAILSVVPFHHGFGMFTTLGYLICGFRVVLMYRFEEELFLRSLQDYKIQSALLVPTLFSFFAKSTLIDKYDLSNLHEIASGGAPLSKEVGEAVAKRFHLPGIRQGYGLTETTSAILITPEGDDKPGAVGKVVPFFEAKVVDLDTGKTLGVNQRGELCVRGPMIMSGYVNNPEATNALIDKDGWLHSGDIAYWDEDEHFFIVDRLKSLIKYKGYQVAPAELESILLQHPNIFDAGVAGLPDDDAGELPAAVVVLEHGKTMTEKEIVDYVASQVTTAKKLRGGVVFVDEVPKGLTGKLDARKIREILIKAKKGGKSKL
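Purified P. pyralis luciferase (10nM final) with 10uM D-luciferin and 10uM ATP (Km levels) in 50mM Tris acetate pH 7.5, 10mM Mg acetate, 0.01% Tween-20, 0.05% BSA; qHTS 6-point titration, ~60 µM downward; luminescence read.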
NPC1 promoter act = activates the NPC1 promoter; Huh7 NPC1 promoter luciferase reporter, 24 h; Potency, µM (doses to about 9.22 µM), without a hit: at the highest dose activation, most hits filed as activators; hit rate 2.4% among 320,000; note: % of control where 0% means no effect; nearly all actives have a fitted effect of over 60% in size
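Stable NPC1-promoter luciferase Huh7 line; cpd (DMSO) 24 h, 37 °C, 5% CO2; Amplite luciferase reagent 10 min RT; luminescence readout. qHTS format.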
Rab9 promoter act = activates the Rab9 promoter | hit rate 2.8% among 320,000 | Potency, µM (doses to about 9.22 µM), for inactives: top-dose activation, negative = inhibition, hits mostly activators | Huh7 Rab9 promoter-luciferase reporter, luminescence, 24 h; note: % of control where 0% means no effect; nearly all actives have a fitted effect of over 60% in size
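Promoter activation is measured as luciferase luminescence in Huh7 cells stably transfected with a Rab9 promoter–luciferase construct, following 24 h compound exposure at 37 °C and 10 min reagent incubation at ambient temperature.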
SMN2 splice up = enhancers of SMN2 splice variant expression; hit rate 2.8% among 210,000; AID 1458; Potency, µM (highest dose often 46.1 µM), for the others: at the top dose activity change, positive = activation, usual class: activators; HEK293 SMN2-luciferase splicing reporter, luminescence, 30-36 h; note: % of control where 0% means no effect; nearly all actives have a fitted effect of over 55% in size
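qHTS luciferase splicing reporter: luminescence rises when SMN2 exon 7 is included in transfected HEK293 cells. Compound exposure lasted 30-36 h at 37C, with 4.5 mM final sodium butyrate as control, followed by a ONE-Glo read.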
p53 reactivation = mutant p53 re-activation in reporter cells | Potency, µM (series often up to 92.2 µM), for the others: at the highest dose activity change, positive = activation, hits mostly activators | AID 504706 | hit rate 0.063% among 320,000 | H1299 p53-A138V BP100-luciferase reporter, luminescence, 24 h; note: % of control where 0% means no effect; nearly all actives have a fitted effect of over 45% in size
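H1299 (p53-null), stable ts p53-A138V + BP100-Luc; 1000 cells/well, Opti-MEM/10% FBS; cpd 4 pt, 1:5; 24 h, 37 deg C, 5% CO2; detection reagent 10 min RT; luminescence.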
* = called active by the depositor; [ ] = remark or other dose. Calls come from the whole dose curve; as a rule, active = well fitted curve in the direction sought with a large enough effect; inconclusive = small, poorly fitted or top-dose-only effect, or another doubt; inactive = no such curve, though single readings can be large; an effect the other way counts as inactive or inconclusive. Potency is the fitted concentration of half-maximal effect.

Screening COc1ccc2c(c1)N(C[C@@H](C)CN(C)C)c1ccccc1S2 returned SMN2 splice up -10.8%[20.6 µM].
For Cc1cc(OCc2ccc(C(=O)n3cccn3)o2)ccc1Cl the results were ELG1 genotox inconclusive, FLuc counter inconclusive, NPC1 promoter act inconclusive, Rab9 promoter act inconclusive, SMN2 splice up 11.2µM* and p53 reactivation inconclusive.
`CCNC(=O)CN(Cc1ccccc1)S(=O)(=O)c1ccccc1` gave ELG1 genotox 23.1µM*, FLuc counter 8.1%, NPC1 promoter act -0.3%, Rab9 promoter act 0.4%, SMN2 splice up 0.3% and p53 reactivation 13.0%.
CCN(CC(=O)Nc1ccc(NC(C)=O)cc1)C(=O)/C=C/c1cn(-c2ccccc2)nc1-c1cccs1 was read as ELG1 genotox -21.3%, FLuc counter 16.9µM*, NPC1 promoter act -1.3%, Rab9 promoter act inconclusive and p53 reactivation -5.3%.
`NC(=O)C1(N2CCCCC2)CCN(c2nc(-c3ccc(Br)cc3)cs2)CC1` gave ELG1 genotox -2.4%, FLuc counter -0.1%, NPC1 promoter act -0.4%, Rab9 promoter act -2.4%, SMN2 splice up -42.4% and p53 reactivation 5.3%.
Screening O=C(COc1ccccc1)N=C1SC2CS(=O)(=O)CC2N1c1ccc(F)cc1 (centres undefined) returned ELG1 genotox -0.6%, FLuc counter 0.6%, NPC1 promoter act -0.2%, Rab9 promoter act -0.3% and p53 reactivation 4.3%.
Screening COc1ccccc1CN1CC2(CCN(S(C)(=O)=O)CC2)C1 returned SMN2 splice up -4.5%.
`Fc1ccc(CCNC(=S)Nc2ccc(F)c(Cl)c2)cc1` gave ELG1 genotox -22.0%, FLuc counter -14.2%, NPC1 promoter act -3.3%, Rab9 promoter act -2.7%, SMN2 splice up 8.5% and p53 reactivation 2.6%.
For CCOC(=O)[C@H]1[C@H]2COc3ccc(C)cc3[C@@H]2N2C(=O)CN(CC3CCCO3)C(=O)[C@@]12C (some centres undefined) the results were ELG1 genotox 3.1%, FLuc counter -1.6%, NPC1 promoter act 1.0%, Rab9 promoter act 0.5% and p53 reactivation -3.6%.
CC(=O)Nc1ccc(C23CC4CC(CC(C4)C2)C3)cc1 was read as ELG1 genotox 9.3%, FLuc counter 15.1µM*, NPC1 promoter act inconclusive, Rab9 promoter act 2.5% and p53 reactivation 20.6%.
Screening COc1cc(C(=O)Nc2cc(C)ccn2)cc(OC)c1OC returned ELG1 genotox 0.4%, FLuc counter -7.8%, NPC1 promoter act -2.2%, Rab9 promoter act -1.8%, SMN2 splice up 23.1% and p53 reactivation -8.1%.
CNC(=O)N(O)C1N(NC(=O)Nc2cccc3ccccc23)C(=S)SC1(C)C (centres undefined) was read as ELG1 genotox 4.0%, FLuc counter -1.4%, NPC1 promoter act -4.2%, Rab9 promoter act -1.1%, SMN2 splice up 7.08µM* and p53 reactivation -12.7%.
Screening O=C(Nc1ccc2c(c1)N(C1CCCC1)C(=O)c1ccccc1S2)c1ccccc1F returned FLuc counter 5.5%.
For COc1cc2ccccc2cc1C(=O)Nc1ccc2oc(-c3cccc(Cl)c3Cl)nc2c1 the results were FLuc counter -1.9% and SMN2 splice up 29.4%.
N#C/C(=C(/O)CCl)c1nc(-c2ccccc2)cs1 was read as ELG1 genotox 14.0%, FLuc counter inconclusive, NPC1 promoter act 2.1%, Rab9 promoter act 17.0% and p53 reactivation 1.8%.
COc1ccc(-c2cn3nc(C)c(C)nc3n2)cc1OC was read as ELG1 genotox 5.3%, FLuc counter inconclusive, NPC1 promoter act inconclusive, Rab9 promoter act 2.82µM* and p53 reactivation inconclusive.
For O=C(Nc1ccccc1)Nc1cccc(Cl)c1Cl the results were ELG1 genotox 13.9%, FLuc counter 10.7µM*, NPC1 promoter act 21.1%, Rab9 promoter act 15.9%, SMN2 splice up -22.0% and p53 reactivation inconclusive.

From PubChem
